Assay outcomes from PubChem BioAssay.
RORg inh: ROR gamma (mouse) transcription inhibition; P51450; 310,000 tested, 5.4% active; Potency, µM (highest dose often 53.6 µM), inactives show top-dose activity change, negative = inhibition, most hits filed as inhibitors; Drosophila S2 Gal4-RORgamma UAS-luciferase reporter, 20 h; AID 2551; also: % is scaled to controls: 0 for no effect and ±100 for the full control effect; nearly all actives have a fitted effect of over 60% in size
Target sequence (P51450 whole entry, looked up, the tested form may be a part): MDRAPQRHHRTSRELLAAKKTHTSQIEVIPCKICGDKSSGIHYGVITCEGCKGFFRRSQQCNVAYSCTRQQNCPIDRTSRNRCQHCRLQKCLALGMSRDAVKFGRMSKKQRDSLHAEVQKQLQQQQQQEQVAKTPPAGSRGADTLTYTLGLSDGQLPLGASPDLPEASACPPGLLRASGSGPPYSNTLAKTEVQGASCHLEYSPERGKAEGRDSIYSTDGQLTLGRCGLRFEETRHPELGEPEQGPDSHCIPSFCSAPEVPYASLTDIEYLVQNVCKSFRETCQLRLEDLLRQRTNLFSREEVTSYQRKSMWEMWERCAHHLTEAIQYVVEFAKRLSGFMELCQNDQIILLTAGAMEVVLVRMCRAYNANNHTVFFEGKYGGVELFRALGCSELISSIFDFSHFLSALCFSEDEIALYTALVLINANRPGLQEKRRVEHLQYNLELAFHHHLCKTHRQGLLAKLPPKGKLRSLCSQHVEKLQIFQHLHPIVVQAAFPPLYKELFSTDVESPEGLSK
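Using a luciferase readout, inhibitors were identified by reduced reporter activity in Drosophila cells coexpressing a copper-inducible Gal4–ROR gamma fusion and UAS-driven Photinus luciferase, incubated 20 hr after 700 uM copper sulfate.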
KB-3-1 cytotox: KB-3-1 parental cell cytotoxicity; Potency, µM (series often up to 46.1 µM), actives largely listed as cytotoxic; 400,000 tested, 1.4% active; KB-3-1 viability, CellTiter-Glo ATP luminescence, 72 h; also: % is scaled to controls: 0 for no effect and ±100 for the full control effect; nearly all actives have a fitted effect of over 60% in size
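KB-3-1 parental drug-naive adenocarcinoma cells in DMEM/10% FBS, incubated 72 h at 37 C with pin-transferred compounds across a concentration series. Viability by CellTiter-Glo luminescence; concentration-response curves fitted after normalization.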
MCF10A rereplic: DNA re-replication induction in MCF 10a cells; MCF 10A DNA re-replication, Hoechst nuclear intensity, 48 h; Potency, µM (titrated, usually from 46.1 µM), without a hit: top-dose activity, positive = re-replication, actives largely listed as activators; 350,000 tested, 2.9% active; also: % of control where 0% means no effect; nearly all actives have a fitted effect of over 50% in size
KB-V1 cytotox: kills drug-selected multidrug resistant KB-V1 cells; KB-V1 MDR cells viability, CellTiter-Glo, 72 h; Potency, µM (top dose mostly 46.1 µM), actives largely listed as cytotoxic; 400,000 tested, 3.4% active; AID 1347076; also: % is scaled to controls: 0 for no effect and ±100 for the full control effect; nearly all actives have a fitted effect of over 60% in size
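KB-V1 cells (P-gp-expressing MDR subline of KB-3-1) in phenol-red-free DMEM with 10% FBS were exposed to library compounds over a concentration series for 72 h at 37 degrees C. Viability read by CellTiter-Glo luminescence; concentration-effect curves fitted after normalization.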
VP16 counter: inhibits Gal4-VP16 luciferase reporter, ROR gamma counter-screen. Potency, µM (doses to about 53.6 µM), without a hit: at the highest dose activity, negative = inhibition, most hits filed as inhibitors. 310,000 tested, 3.5% active. Drosophila S2 Gal4-VP16 UAS-luciferase, luminescence, 20 h;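 also: Gal4-VP16 expression switched on by copper sulfate through the metallothionein promoter; % is scaled to controls: 0 for no effect and ±100 for the full control effect; nearly all actives have a fitted effect of over 50% in size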
SW480 rereplic: induces DNA re-replication in SW480 colon adenocarcinoma cells | SW480 DNA re-replication, Hoechst DNA content imaging, 48 h | Potency, µM (doses to about 46.1 µM), without a hit: top-dose re-replication activation, actives largely listed as activators | 340,000 tested, 1.8% active | AID 624297; also: % of control where 0% means no effect; nearly all actives have a fitted effect of over 55% in size
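Quantitative HTS format with DMSO vehicle controls; 48 hr drug incubation at 37 C, then 40 min Hoechst staining and scanning imager measurement at 405 nm excitation.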
* = called active by the depositor; i = inactive; ? = inconclusive; · = no result given; ! = not confirmed by another sample; [ ] = another dose, or the depositor's remark. Only some compounds are listed: those with a hit (about 10% of all), similar ones and a draw of the others. Calls follow the shape of the dose curve; as a rule, active = well fitted curve in the direction sought with a large enough effect; inconclusive = small, poorly fitted or top-dose-only effect, or another doubt; inactive = no such curve, though single readings can be large; an effect the other way counts as inactive or inconclusive. Potency is read from the fitted curve at half-maximal effect.

SMILES	RORg inh	KB-3-1 cytotox	MCF10A rereplic	KB-V1 cytotox	VP16 counter	SW480 rereplic
Cc1ccc(-n2[nH]c(C)c(C=Nc3cc(C)ccn3)c2=O)cc1	-2%[0.365 µM]	?	-2%	?	·	-1%
S=c1[nH]nc(COc2ccccc2)n1/N=C/c1ccccn1	?	i	4%	i	-14%	1%
COc1ccc(OCC(=O)N(C)CC2COc3ccccc3O2)cc1 (stereo not given)	·	?	?	i	·	18%
Cc1cccc(C)c1NC(=S)NCCc1ccccn1	1.4µM*	i	17%	i	2.8µM*	-2%
COc1cc(C2C=C(C(=O)O)Nc3ncnn32)ccc1O (stereo not given)	·	i	·	?	·	·
O=C(O)c1ccc(CO)o1	11%	·	·	·	-8%	·
Cn1c(-c2ccccc2)c(C(=O)CCl)c2ccccc21	7.1µM*	?	?	?	?	?
O=C(NC(=S)Nc1ccc(N2CCOCC2)cc1)c1ccco1	?	i	14%	16µM*	-18%	?
CS/C(=N\S(=O)(=O)c1cccs1)Nc1ccc(Br)cc1F	7%	i	23µM*!	?	0%	0%
CCCn1nc(NC(=O)CC(C)C)c2cc3ccccc3nc21	0%	i	?	5.2µM*	-3%	1%
C=CCNc1nc2cc(-c3ccccc3C)sc2c(=O)n1C	·	21µM*	·	?	·	·
C=CCN1CC(=O)N2C(c3ccccc3)c3[nH]c4ccccc4c3C[C@H]2C1=O (stereo not given in full)	1%	6.5µM*	4%	i	-2%	?
CCOC(=O)c1nc(Nc2ccc(OC)cc2)c2ccccc2n1	-5%	i	-1%	?	1%	?
CCC1(c2ccccc2)NC(=O)N(CC(=O)NCc2ccc(C)cc2)C1=O (stereo not given)	2%	i	-1%	i	4%	-2%
Cc1ccc([C@H]2C(C(=O)O)=CCN2S(=O)(=O)c2ccc(C)cc2)cc1	·	i	·	i	·	·
N#Cc1nc(-c2ccc(OCc3ccc(Cl)cc3)cc2)oc1N1CCCCCC1	·	i	·	i	·	·
CCOc1ccc(-c2cc3c(=O)n(CC(=O)Nc4cc(F)ccc4C)ccn3n2)cc1	·	i	·	i	·	·
CC(C)(C)c1ccc(OCc2nc3ccccc3n2CCOc2ccccc2)cc1	·	i	·	i	·	·
Cc1cc2ccccc2n1CCNC(=O)c1cccs1	13µM*	i	0%	i	14µM*	-2%
Cc1cccc2c1N(CCCOc1ccccc1)C(=O)C2=O	-44%	i	16%	i	?	-2%[9.22 µM]
Cc1ccc(S(=O)(=O)N2CCCC2CNC(=O)C(=O)NCc2cccs2)cc1 (stereo not given)	·	?	18%	13µM*	·	?
Clc1ccccc1-c1nnc2sc(C3COc4ccccc4O3)nn12 (stereo not given)	?	i	-3%	16µM*	-21%	0%
Cn1ccnc1SCC(=O)c1ccc(O)cc1	11%	i	-9%	i	29%	-17%
CCn1c(=O)cc(OCC(=O)N(C)c2cc(Cl)ccc2C)c2ccccc21	·	i	·	i	·	·
CCOC(=O)c1ccc(NC(=O)C2=C(C)Nc3nc(SCc4ccc(Cl)cc4)nn3C2c2ccc(C)cc2)cc1 (stereo not given)	·	i	·	i	·	·
SMILES	RORg inh	KB-3-1 cytotox	MCF10A rereplic	KB-V1 cytotox	VP16 counter	SW480 rereplic
CCC(=O)N1CCCC(C(=O)Nc2nc3ccccc3[nH]2)CC1 (stereo not given)	·	i	·	i	·	·
O=C(CCn1c(=O)sc2ccccc21)Nc1nccs1	11%	i	6%	i	11%	-10%
CCc1ccccc1Nc1nn2c(=O)c3ccc(C(=O)NCc4ccc(C)cc4)cc3nc2s1	·	2.9µM*	·	i	·	·
COC(=O)CSc1nnc(C2COc3ccccc3O2)n1-c1ccccc1 (stereo not given)	6%	i	21µM*	i	3%	23%
CC(NC(=S)NCCCN1CCOCC1)C12CC3CC(CC(C3)C1)C2 (stereo not given)	10µM*	i	11%	i	?	10%
CCCCCCC1=Cc2cc(OC)c(OC)cc2C(CC(=O)/C=C/OC)O1 (stereo not given)	4%[10 µM]	·	·	·	4%[10 µM]	·
CCOc1ccccc1C(=O)N1CCN(c2cccc(Cl)c2)CC1	-39%	i	?	i	-3%	0.41µM*
Cn1c(=O)c2c([nH]c(=O)n2Cc2ccc(Cl)cc2Cl)n(C)c1=O	·	i	·	i	·	·
O=[N+]([O-])c1ccc(/C=N/Nc2ccnc3cc(Cl)ccc23)o1	-15%	i	12%	i	-27%	3.7µM*
CCCCNC(=O)Nc1nnc(-c2ccccc2)o1	4µM*	i	8%	i	5.6µM*	-4%
COc1ccc(C2N=C(c3ccccc3)NC(c3ccccc3)=N2)cc1	?	i	2.6µM*	?	-5%	?
O=C(c1ccccc1Br)N1CCn2c1nc1ccccc12	-1%	i	3.7µM*	i	-12%	-15%
CC(=O)c1cc2c(=O)c3ccccc3oc2nc1C	·	i	0%	i	·	-2%
Cc1cc(Nc2ccc(C(C)C)cc2)n2ncnc2n1	?	15µM*	3%	7.3µM*	?	-5%
COc1c(OC(C)=O)ccc(/C=C/c2ccc3cccc(OCc4ccccc4)c3n2)c1[N+](=O)[O-]	?	16µM*	7%	?	-7%	-2%
CCN(CC)CCCNC(=O)c1cc2nc(-c3ccccc3)cc(C(F)(F)F)n2n1	23%	i	1µM*	i	8%	-8%
Cc1ccc(Cl)cc1NC(=S)N(CCN(C)C)C(C)c1ccccn1 (stereo not given)	10µM*	i	-7%	i	0%	-2%
O=S(=O)(Nc1nc2ccccc2nc1Cl)c1ccccc1	?	i	0%	i	-17%	5%
O=C(c1cnn2c(C(F)F)cc(-c3ccccc3)nc12)N1CCOCC1	-20%	i	6%	i	-11%	-15%
CCN(CC)c1ccc2c(C)c(CO)c(=O)oc2c1	-16%	i	?	i	-1%	13µM*
